Laboratory results as given in PubChem BioAssay (Tox21).
Several values for one entry are separate records, joined by “and”; a condition that tells them apart may be missing. Equal values may be shown once. Inconclusive results are not listed. Where a call stands in place of a potency, no number is given. Values without a mark were called inactive. Activity calls are given as the source filed them. Calls come from the whole dose curve.

Experiment: p53 small molecule agonists, cell-based qHTS assay: qHTS cell viability counter screen (AID 1963581); note: nearly all actives have a fitted effect of over 45% in size
Conditions: p53RE-bla HCT-116 viability, ATP luminescence, 16 h; series mostly up to 66 µM; activity change, negative = cytotoxicity: at the top concentration
Procedure, shortened: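 Compounds are pinned onto HCT-116 p53RE-bla cells and left 16 h at 37 C. Following the reporter FRET read, ATP is quantified by CellTiter-Glo luminescence after 30 min at room temperature.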
Potency is the fitted concentration of half-maximal effect.

Row | SMILES | Potency | activity change, negative = cytotoxicity
1 | CCCCCCCCCCCCOCC1CO1 (configuration not stated) | inactive | 
2 | CCC/C=C/C=O |  | -15%
3 | CCCCC(CC)COC(C)=O (configuration not stated) | inactive | 
4 | NC[C@H](O)c1ccc(O)c(O)c1 | inactive | 
5 | CC/C=C\C/C=C\C/C=C\CCCCCCCC(=O)O | inactive | 
6 | OCCNCCO | inactive | 
7 | CCCCC(CC)COP(=O)(O)OCC(CC)CCCC (configuration not stated) | 20.5 µM (active) and 25.7 µM (active) | 
8 | OC[C@H]1O[C@@H]2O[C@H]3[C@H](O)[C@@H](O)[C@@H](O[C@H]4[C@H](O)[C@@H](O)[C@@H](O[C@H]5[C@H](O)[C@@H](O)[C@@H](O[C@H]6[C@H](O)[C@@H](O)[C@@H](O[C@H]7[C@H](O)[C@@H](O)[C@@H](O[C@H]1[C@H](O)[C@H]2O)O[C@@H]7CO)O[C@@H]6CO)O[C@@H]5CO)O[C@@H]4CO)O[C@@H]3CO | inactive | 
9 | O=c1[nH]cnc2[nH]ncc12 | inactive | 
10 | Oc1ccc2cc(SSc3ccc4cc(O)ccc4c3)ccc2c1 | inactive | 
11 | O=C(O)c1ccc(C(=O)O)c(C(=O)O)c1 |  | -13.6%
12 | O=C1c2ccccc2CCc2ccccc21 | inactive | 
13 | CCN(CC)c1ccc(C(=O)c2ccccc2C(=O)O)c(O)c1 | inactive | 
14 | C=CC(=O)NCOCCCC |  | 8.1%
15 | N[C@@H](Cc1c[nH]c2ccc(O)cc12)C(=O)O | inactive | 
16 | CN=C(NC#N)NCCSCc1nc[nH]c1C | inactive | 

Row | SMILES | Potency | activity change, negative = cytotoxicity
17 | O=C(O)c1ccccc1C(c1ccc(O)cc1)c1ccc(O)cc1 | inactive | 
18 | CCCCCCCCCCCCCC[P+](CCCC)(CCCC)CCCC | 20.3 µM (active) and 25.7 µM (active) | 
19 | C[C@]12CCC(=O)C=C1CC[C@@H]1[C@@H]2[C@@H](O)C[C@@]2(C)[C@H]1CC[C@]2(O)C(=O)CO | inactive | 
20 | CC(C)c1ccc(S(=O)(=O)O)cc1 |  | 2.96%
21 | CC(C)CC(C)O (configuration not stated) | inactive | 
22 | C[N+](C)(C)CCO | inactive | 
23 | OCC(CO)(CO)CO | inactive | 
24 | CC1(C)O[C@@H]2C[C@H]3[C@@H]4C[C@H](F)C5=CC(=O)C=C[C@]5(C)[C@@]4(F)[C@@H](O)C[C@]3(C)[C@]2(C(=O)CO)O1 | inactive | 
25 | CC(C)OC(=O)C(C)(C)Oc1ccc(C(=O)c2ccc(Cl)cc2)cc1 | inactive | 
26 | CCCCCCCCCCCC(=O)N(C)CC(=O)O | inactive | 
27 | O=C(COc1ccc(Cl)cc1)N1CCN(Cc2ccc3c(c2)OCO3)CC1 | inactive | 
28 | CCC(=O)O[C@H]1[C@H](O[C@@H]2[C@@H](C)[C@H](O[C@H]3C[C@@](C)(OC)[C@@H](O)[C@H](C)O3)[C@@H](C)C(=O)O[C@H](CC)[C@@](C)(O)[C@H](O)[C@@H](C)C(=O)[C@H](C)C[C@@]2(C)O)O[C@H](C)C[C@@H]1N(C)C | inactive | 
29 | O=C1OC2(c3ccccc31)c1cc(Br)c(O)c(Br)c1Oc1c2cc(Br)c(O)c1Br | inactive | 
30 | NCCNCCNCCNCCN | inactive | 
31 | CC(=O)OC1CC(C)OC(C)O1 (configuration not stated) | inactive | 
32 | O=C1CC2(CCCC2)CC(=O)N1CCCCN1CCN(c2ncccn2)CC1 | inactive | 
